“And” between values parts separate entries of the source, which are not always exact repeats. Equal entries are not always repeated. The source holds several records for some structures; these can differ, active in one and inactive in another. The source made the active and inactive calls. How the source made its calls: active means hit-call score of the fitted dose curve at least 0.9, where 1 is the maximum; inactive means score below 0.9.
How the values were obtained:
Conditions in all cases: mRNA level, 48 h; actives raise or lower the signal
[1] = read-out: Cytochrome P450 (CYP24A1), CYP24A1 (gene 1591); test: LTEA_HepaRG_CYP24A1: Life Technologies and Expression Analysis (LTEA) Assay for Cytochrome P450 (CYP24A1) using HepaRG (AID 2283478)
Outline: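 mRNA of CYP24A1 quantified by TaqMan qRT-PCR (ACTB/GAPDH/POLR2A normalization) after 48 h chemical exposure of HepaRG cells, top concentration 100 uM, half-log steps, 0.5% DMSO vehicle, duplicates. Curves fitted bidirectionally against DMSO baseline.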

[2] = read-out: Cytochrome P450 (CYP1A2), CYP1A2 (gene 1544); test: LTEA_HepaRG_CYP1A2: Life Technologies and Expression Analysis (LTEA) Assay for Cytochrome P450 (CYP1A2) using HepaRG (AID 2283479)
Outline: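 CYP1A2 transcript measured by TaqMan qRT-PCR against three housekeeping genes after 48-hour chemical exposure of HepaRG cells. Eight-point half-log series topping at 100 uM in 0.5% DMSO, duplicates; gain or loss fitted relative to vehicle.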

[3] = read-out: cysteine-aspartic acid protease (CASP8), CASP8 (gene 841); test: LTEA_HepaRG_CASP8: Life Technologies and Expression Analysis (LTEA) Assay for cysteine-aspartic acid protease (CASP8) using HepaRG (AID 2283480)
Outline: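 CASP8 transcript measured by TaqMan qRT-PCR with ACTB/GAPDH/POLR2A normalization, after 48 h chemical exposure of HepaRG cells in serum-free induction medium. Eight concentrations, top 100 uM, half-log steps, 0.5% DMSO vehicle; fits in both directions versus DMSO.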

[4] = read-out: Cytochrome P450 (CYP2B6), CYP2B6 (gene 1555); test: LTEA_HepaRG_CYP2B6: Life Technologies and Expression Analysis (LTEA) Assay for Cytochrome P450 (CYP2B6) using HepaRG (AID 2283481)
Outline: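 CYP2B6 transcript level quantified by qRT-PCR against three housekeeping genes, fitted bidirectionally relative to DMSO. HepaRG cultures received chemicals for 48 h, 8-point half-log series from 100 uM in 0.5% DMSO, duplicate wells, serum-free induction medium.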

CYP2C8 (gene 1558) = test: LTEA_HepaRG_CYP2C8: Life Technologies and Expression Analysis (LTEA) Assay for CYP2C8 using HepaRG (AID 2283483)
Outline: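 CYP2C8 expression measured by TaqMan qRT-PCR and normalized to three housekeeping genes. HepaRG cultures were treated for 48 h with an eight-point half-log series topping at 100 uM, vehicle 0.5% DMSO, duplicates; fitted both directions against DMSO.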

CYP2C9 (gene 1559) = test: LTEA_HepaRG_CYP2C9: Life Technologies and Expression Analysis (LTEA) Assay for CYP2C9 using HepaRG (AID 2283484)
Outline: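 CYP2C9 transcript level, quantified by TaqMan qRT-PCR against three housekeeping genes, was fitted bidirectionally relative to 0.5% DMSO. HepaRG cultures were treated 48 h, in duplicate, at eight half-log concentrations topping at 100 uM.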

CYP2E1 (gene 1571) = test: LTEA_HepaRG_CYP2E1: Life Technologies and Expression Analysis (LTEA) Assay for CYP2E1 using HepaRG (AID 2283485)
Outline: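 CYP2E1 transcript measured by Fluidigm qRT-PCR against three housekeeping genes in human HepaRG cells treated 48 h (top 100 uM, half-log steps, 0.5% DMSO vehicle). Gain or loss fitted relative to DMSO baseline.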

CYP4A11 (gene 1579) = test: LTEA_HepaRG_CYP4A11: Life Technologies and Expression Analysis (LTEA) Assay for CYP4A11 using HepaRG (AID 2283486)
Outline: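 Readout is CYP4A11 transcript level by qRT-PCR, normalized to three housekeeping genes and fitted bidirectionally against 0.5% DMSO. Human HepaRG cells were treated 48 h, in duplicate, with an 8-point half-log series topping at 100 uM.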

[5] = read-out: Cytochrome P450 3A4 (Homo sapiens) (UniProt P08684); test: LTEA_HepaRG_CYP3A4: Life Technologies and Expression Analysis (LTEA) Assay for CYP3A4 using HepaRG (AID 2283487)
Outline: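 Differentiated HepaRG cells in serum-free induction medium exposed in duplicate for 48 h to 8 half-log concentrations up to 100 uM in 0.5% DMSO. CYP3A4 mRNA measured by qRT-PCR normalized to ACTB, GAPDH and POLR2A; bidirectional fit versus DMSO.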

[6] = read-out: Pro-epidermal growth factor (Homo sapiens) (UniProt P01133); test: LTEA_HepaRG_EGF: Life Technologies and Expression Analysis (LTEA) Assay for Epidermal growth factor (EGF) using HepaRG (AID 2283489)
Outline: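 EGF transcript measured by Fluidigm TaqMan qRT-PCR with three housekeeping genes for normalization, 48 h after dosing HepaRG cultures in duplicate (top 100 uM, half-log steps, 0.5% DMSO vehicle). Gain or loss relative to DMSO fitted.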

[7] = read-out: Early growth response protein 1 (EGR1) transcription factor, EGR1 (gene 1958); test: LTEA_HepaRG_EGR1: Life Technologies and Expression Analysis (LTEA) Assay for Early growth response protein 1 (EGR1) transcription factor using HepaRG (AID 2283490)
Outline: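 EGR1 transcript levels quantified by qRT-PCR (Fluidigm arrays) against three housekeeping genes after 48 h chemical exposure of HepaRG cells. Eight-point half-log series topping at 100 uM, 0.5% DMSO vehicle, analyzed for gain or loss.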

[8] = read-out: Ezrin (EZR), EZR (gene 7430); test: LTEA_HepaRG_EZR: Life Technologies and Expression Analysis (LTEA) Assay for Ezrin (EZR) using HepaRG (AID 2283491)
Outline: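 Differentiated human HepaRG cells, 48 h after plating, were exposed in serum-free induction medium for 48 hours to eight half-log concentrations up to 100 uM in 0.5% DMSO. EZR mRNA was measured by TaqMan qRT-PCR, normalized to ACTB, GAPDH and POLR2A, and fitted bidirectionally against DMSO.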

[9] = read-out: Cytochrome P450 3A7 (Homo sapiens) (UniProt P24462); test: LTEA_HepaRG_CYP3A7: Life Technologies and Expression Analysis (LTEA) Assay for CYP3A7 using HepaRG (AID 2283492)
Outline: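 CYP3A7 transcript measured by qRT-PCR (ACTB, GAPDH, POLR2A normalization) after 48 h chemical exposure of HepaRG cells in duplicate. Eight half-log concentrations, maximum 100 uM, 0.5% DMSO vehicle; bidirectional curve fitting against DMSO baseline.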

CYP3A5 (gene 1577) = test: LTEA_HepaRG_CYP3A5: Life Technologies and Expression Analysis (LTEA) Assay for CYP3A5 using HepaRG (AID 2283493)
Outline: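 mRNA levels were quantified by qRT-PCR on Fluidigm arrays and normalized to three housekeeping genes. Differentiated HepaRG cells received 48 h exposure (top 100 uM, half-log steps, 0.5% DMSO vehicle, duplicate); bidirectional fitting versus DMSO.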

[10] = read-out: Fatty Acid-Binding Protein 1 (FABP1), FABP1 (gene 2168); test: LTEA_HepaRG_FABP1: Life Technologies and Expression Analysis (LTEA) Assay for Fatty Acid-Binding Protein 1 (FABP1) using HepaRG (AID 2283494)
Outline: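 FABP1 expression by TaqMan qRT-PCR, normalised to three housekeeping genes, in HepaRG cells after 48 h chemical treatment. Eight-point half-log series topping at 100 uM in 0.5% DMSO, duplicates; gain or loss fitted relative to vehicle.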

[11] = read-out: Cytochrome P450 4A22 (Homo sapiens) (UniProt Q5TCH4); test: LTEA_HepaRG_CYP4A22: Life Technologies and Expression Analysis (LTEA) Assay for Cytochrome P450 4A22 (CYP4A22) using HepaRG (AID 2283495)
Outline: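 Gene expression measured by qRT-PCR against three housekeeping genes (ACTB, GAPDH, POLR2A), with gain or loss fitted relative to 0.5% DMSO vehicle. HepaRG cultures received 48 h chemical treatment, top concentration 100 uM, half-log steps, duplicate wells.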

[12] = read-out: Cytochrome P450 7A1 (Homo sapiens) (UniProt P22680); test: LTEA_HepaRG_CYP7A1: Life Technologies and Expression Analysis (LTEA) Assay for Cytochrome P450 7A1 (CYP7A1) using HepaRG (AID 2283496)
Outline: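 HepaRG, 48 h exposure, 8-pt half-log series from 100 uM, 0.5% DMSO vehicle, duplicates. Readout: TaqMan qRT-PCR mRNA vs three housekeeping genes; bidirectional curve fit against DMSO baseline.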

[13] = read-out: Glutathione S-Transferase (GSTA2), GSTA2 (gene 2939); test: LTEA_HepaRG_GSTA2: Life Technologies and Expression Analysis (LTEA) Assay for Glutathione S-Transferase (GSTA2) using HepaRG (AID 2283497)
Outline: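 GSTA2 transcript levels came from Fluidigm TaqMan qRT-PCR normalized to three housekeeping genes, fitted in both directions against DMSO. HepaRG cultures received chemicals for 48 h in serum-free induction medium (0.5% DMSO), 8 half-log concentrations up to 100 uM, duplicate.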

[14] = read-out: Cytochrome P450 2C19 (Homo sapiens) (UniProt P33261); test: LTEA_HepaRG_CYP2C19: Life Technologies and Expression Analysis (LTEA) Assay for CYP2C19 using HepaRG (AID 2283482)
Outline: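 CYP2C19 transcript levels by qRT-PCR, normalized to three housekeeping genes, in HepaRG cells after 48 h chemical exposure. Eight-point half-log series topping at 100 uM, 0.5% DMSO vehicle. Increases and decreases both fitted against DMSO.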

[15] = read-out: DNA damage-inducible transcript 3 (DDIT3), DDIT3 (gene 1649); test: LTEA_HepaRG_DDIT3: Life Technologies and Expression Analysis (LTEA) Assay for DNA damage-inducible transcript 3 (DDIT3) using HepaRG (AID 2283488)
Outline: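 DDIT3 transcript was quantified by qRT-PCR with ACTB/GAPDH/POLR2A normalization after 48 h chemical treatment of differentiated HepaRG cells in 0.5% DMSO. Dosing was eight-point, half-log, top 100 uM, duplicate wells. Curves fitted bidirectionally versus DMSO.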

Measured: AC50

Chain of Cytochrome P450 3A4 (Homo sapiens) (P08684 whole entry, looked up): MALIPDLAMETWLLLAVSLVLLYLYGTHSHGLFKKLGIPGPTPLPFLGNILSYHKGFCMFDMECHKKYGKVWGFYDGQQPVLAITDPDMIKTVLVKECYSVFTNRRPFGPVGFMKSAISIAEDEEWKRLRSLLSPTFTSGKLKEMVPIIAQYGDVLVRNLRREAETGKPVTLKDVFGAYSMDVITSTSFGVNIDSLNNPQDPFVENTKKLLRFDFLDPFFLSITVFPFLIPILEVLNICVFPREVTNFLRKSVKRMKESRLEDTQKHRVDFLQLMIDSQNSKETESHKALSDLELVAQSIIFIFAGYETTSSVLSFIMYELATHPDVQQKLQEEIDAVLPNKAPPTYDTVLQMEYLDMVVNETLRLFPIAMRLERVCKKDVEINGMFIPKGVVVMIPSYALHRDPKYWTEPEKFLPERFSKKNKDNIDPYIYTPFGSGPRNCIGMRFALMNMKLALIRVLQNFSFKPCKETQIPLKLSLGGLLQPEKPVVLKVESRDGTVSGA
Chain of Cytochrome P450 3A7 (Homo sapiens) (P24462 whole entry, looked up): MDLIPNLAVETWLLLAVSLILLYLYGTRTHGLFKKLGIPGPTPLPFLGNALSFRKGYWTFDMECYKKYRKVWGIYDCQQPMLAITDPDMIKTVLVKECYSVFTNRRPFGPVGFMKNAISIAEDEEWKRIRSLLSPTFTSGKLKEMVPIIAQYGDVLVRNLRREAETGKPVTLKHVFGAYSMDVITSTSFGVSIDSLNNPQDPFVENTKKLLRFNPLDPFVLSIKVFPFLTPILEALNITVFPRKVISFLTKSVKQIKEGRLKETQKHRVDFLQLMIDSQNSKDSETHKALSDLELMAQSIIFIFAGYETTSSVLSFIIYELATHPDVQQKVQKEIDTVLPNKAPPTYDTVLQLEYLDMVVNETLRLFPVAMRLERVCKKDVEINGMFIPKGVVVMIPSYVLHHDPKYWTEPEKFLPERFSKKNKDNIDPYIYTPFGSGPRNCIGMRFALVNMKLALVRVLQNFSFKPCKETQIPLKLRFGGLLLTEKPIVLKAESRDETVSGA
Chain of Cytochrome P450 2C19 (Homo sapiens) (P33261 whole entry, looked up): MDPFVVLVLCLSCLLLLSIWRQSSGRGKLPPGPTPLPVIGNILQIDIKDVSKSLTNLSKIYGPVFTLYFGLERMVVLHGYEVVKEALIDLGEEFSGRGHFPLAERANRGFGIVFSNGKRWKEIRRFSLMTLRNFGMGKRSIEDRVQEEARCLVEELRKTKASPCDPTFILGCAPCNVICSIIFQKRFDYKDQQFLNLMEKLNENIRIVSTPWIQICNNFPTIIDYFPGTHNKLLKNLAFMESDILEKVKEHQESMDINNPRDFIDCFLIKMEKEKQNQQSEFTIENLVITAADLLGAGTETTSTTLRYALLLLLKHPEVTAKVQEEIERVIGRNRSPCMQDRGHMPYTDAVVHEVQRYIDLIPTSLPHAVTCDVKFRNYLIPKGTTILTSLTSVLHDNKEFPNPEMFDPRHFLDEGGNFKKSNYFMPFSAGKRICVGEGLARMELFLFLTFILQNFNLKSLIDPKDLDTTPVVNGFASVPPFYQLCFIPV

N#CSCSc1nc2ccccc2s1
active: [1] 12.4 µM | CYP2C9 (gene 1559) 75.3 µM | CYP2E1 (gene 1571) 81.2 µM | CYP4A11 (gene 1579) 94.4 µM | [9] 64.3 µM | [10] 88.5 µM | [11] 90.5 µM | [13] 86 µM
not listed: [14] | [15]
inactive: all other assays above

CCCCC(CC)CN1C(=O)C2C3C=CC(C3)C2C1=O (configuration not stated)
active: [2] 82.3 µM | [4] 88.6 µM | [14] 92 µM | CYP2C8 (gene 1558) 88.3 µM | CYP2C9 (gene 1559) 82.6 µM | CYP2E1 (gene 1571) 43 µM | CYP4A11 (gene 1579) 36.1 µM | [5] 91 µM | [15] 72.7 µM | [9] 85.7 µM | [10] 72.5 µM | [11] 62.5 µM | [12] 73.6 µM | [13] 79.5 µM
inactive: [1] | [6] | [7] | [8] | CYP3A5 (gene 1577)

CN(C)C(=O)Nc1ccc(Cl)c(Cl)c1
active: [2] 30 µM | [4] 10.9 µM | [14] 28.7 µM | CYP2E1 (gene 1571) 63 µM | [10] 50 µM | [12] 6.86 µM | [13] 50 µM
inactive: all other assays above

Cc1nn(C)c(Oc2ccccc2)c1C=NOCc1ccc(C(=O)OC(C)(C)C)cc1
active: [2] 2.35 µM | [4] 1.68 µM | CYP2C8 (gene 1558) 25.7 µM | CYP2C9 (gene 1559) 20.1 µM | CYP2E1 (gene 1571) 2.75 µM | CYP4A11 (gene 1579) 2.99 µM | [5] 1.84 µM | [7] 1.22 µM | [8] 3.29 µM | [9] 1.37 µM | CYP3A5 (gene 1577) 9.26 µM | [10] 7.21 µM | [11] 2.91 µM | [12] 34.7 µM | [13] 30.4 µM
inactive: [1] | [6]

CCN(CC)C(=O)c1cccc(C)c1
active: [4] 3.4 µM | CYP2C8 (gene 1558) 9.19 µM | CYP2C9 (gene 1559) 3.56 µM | CYP2E1 (gene 1571) 13.4 µM
not listed: [3] | [5] | [9] | [14] | [15]
inactive: all other assays above

S=C(S)NCCNC(=S)S.[Mn+2].[S-]C([S-])=NCCN=C([S-])[S-].[Zn+2]
inactive: [1] | [6] | [8]
active: [2] 502 nM and 444 nM and 615 nM | [4] 1.05 µM and 1.1 µM and 1.15 µM | CYP2C8 (gene 1558) 1.13 µM and 1.15 µM and 1.5 µM | CYP2C9 (gene 1559) 823 nM and 816 nM and 891 nM | CYP2E1 (gene 1571) 1.21 µM and 1.4 µM and 1.62 µM | CYP4A11 (gene 1579) 1.38 µM and 1.51 µM and 1.36 µM | [5] 827 nM and 1.11 µM and 1.02 µM | [6] 2.3 µM and 673 nM | [7] 3.58 µM and 2.44 µM and 4.53 µM | [9] 947 nM and 1.22 µM and 1.41 µM | CYP3A5 (gene 1577) 1.94 µM and 1.32 µM and 700 nM | [10] 1.18 µM and 1.26 µM and 1.71 µM | [11] 1.38 µM and 1.35 µM | [12] 1.57 µM and 1.44 µM and 1.47 µM | [13] 890 nM and 1.14 µM and 997 nM

Reference: PubChem BioAssay (EPA / NIEHS)
